# Data reported in publication PMC7862700, “An all-to-all approach to the identification of sequence-specific readers for epigenetic DNA modifications on cytosine”.
# Assays:
# Assay in all cases: DAPPL (digital affinity profiling via proximity ligation, sequencing); 10 mM Tris-HCl pH 7.5, 50 mM NaCl, 1 mM DTT, 4% glycerol, room temperature, 30 min; GST-TFs on glutathione beads, 16-mer random dsDNA library, 0.1% formaldehyde crosslink after washing; high values mean tight binding
# FLI1 = biological target: T1, FLI1 (Homo sapiens, UniProt Q01543 1-452); details: protein: recombinant; tags: N-terminal GST; dsDNA, one strand shown
# T1 sequence: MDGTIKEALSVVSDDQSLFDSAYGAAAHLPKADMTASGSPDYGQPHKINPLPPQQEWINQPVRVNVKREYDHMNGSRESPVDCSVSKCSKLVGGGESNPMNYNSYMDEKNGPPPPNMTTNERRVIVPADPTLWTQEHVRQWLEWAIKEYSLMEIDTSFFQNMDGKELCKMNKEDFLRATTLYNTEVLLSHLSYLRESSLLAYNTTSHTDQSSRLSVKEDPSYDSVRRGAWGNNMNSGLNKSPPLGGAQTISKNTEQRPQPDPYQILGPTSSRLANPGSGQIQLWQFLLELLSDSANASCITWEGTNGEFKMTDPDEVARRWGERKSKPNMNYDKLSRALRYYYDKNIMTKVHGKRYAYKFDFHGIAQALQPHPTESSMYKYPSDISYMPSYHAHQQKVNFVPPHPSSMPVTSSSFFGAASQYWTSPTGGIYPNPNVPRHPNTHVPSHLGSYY
# Outline: (§1)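 Human transcription factors fused to GST were expressed in yeast, captured on glutathione beads, given DNA barcodes and pooled with a GST-only negative control. Pools were incubated with 200 nmole of a 16-mer random double-stranded DNA library in Tris/NaCl/DTT/glycerol buffer at room temperature for 30 min. They were then washed, crosslinked with 0.1% formaldehyde, proximity-ligated (BsaI/T4 ligase, 1 h, 37 °C), PCR-amplified and sequenced on an Illumina NextSeq500. Binding signal is each 6-mer's read frequency for a factor divided by its frequency for the GST control.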
# ELK1 = biological target: T2, ELK1 (Homo sapiens, UniProt P19419 1-428); details: protein: recombinant; tags: N-terminal GST; dsDNA, one strand shown
# T2 sequence: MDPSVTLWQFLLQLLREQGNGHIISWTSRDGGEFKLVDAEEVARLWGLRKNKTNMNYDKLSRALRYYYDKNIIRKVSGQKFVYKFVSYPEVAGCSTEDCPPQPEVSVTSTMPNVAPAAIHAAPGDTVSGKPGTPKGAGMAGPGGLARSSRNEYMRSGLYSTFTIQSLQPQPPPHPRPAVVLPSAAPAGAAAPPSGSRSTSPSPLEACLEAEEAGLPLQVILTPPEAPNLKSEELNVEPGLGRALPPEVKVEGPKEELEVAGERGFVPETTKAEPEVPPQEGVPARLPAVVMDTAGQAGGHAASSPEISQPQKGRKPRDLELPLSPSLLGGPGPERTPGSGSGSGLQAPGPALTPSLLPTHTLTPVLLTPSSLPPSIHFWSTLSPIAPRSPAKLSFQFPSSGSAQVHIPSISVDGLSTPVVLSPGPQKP
# Outline: as §1
# GABPA = biological target: T3, GABPA (Homo sapiens, UniProt Q06546 1-454); details: protein: recombinant; tags: N-terminal GST; dsDNA, one strand shown
# T3 sequence: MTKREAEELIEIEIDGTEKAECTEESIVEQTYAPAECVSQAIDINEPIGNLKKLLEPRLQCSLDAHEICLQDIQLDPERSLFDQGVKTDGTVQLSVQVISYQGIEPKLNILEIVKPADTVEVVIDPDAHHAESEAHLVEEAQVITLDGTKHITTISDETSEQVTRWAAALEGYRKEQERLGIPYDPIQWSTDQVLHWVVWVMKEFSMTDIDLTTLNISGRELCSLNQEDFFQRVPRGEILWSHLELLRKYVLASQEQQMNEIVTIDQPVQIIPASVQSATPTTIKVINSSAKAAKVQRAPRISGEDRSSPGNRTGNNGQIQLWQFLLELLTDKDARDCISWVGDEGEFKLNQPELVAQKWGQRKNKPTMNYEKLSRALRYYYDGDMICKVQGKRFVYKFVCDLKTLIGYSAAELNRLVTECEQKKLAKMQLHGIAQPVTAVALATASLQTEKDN
# Outline: as §1
# ERG = biological target: T4, ERG (Homo sapiens, UniProt P11308 1-479); details: protein: recombinant; tags: N-terminal GST; dsDNA, one strand shown
# T4 sequence: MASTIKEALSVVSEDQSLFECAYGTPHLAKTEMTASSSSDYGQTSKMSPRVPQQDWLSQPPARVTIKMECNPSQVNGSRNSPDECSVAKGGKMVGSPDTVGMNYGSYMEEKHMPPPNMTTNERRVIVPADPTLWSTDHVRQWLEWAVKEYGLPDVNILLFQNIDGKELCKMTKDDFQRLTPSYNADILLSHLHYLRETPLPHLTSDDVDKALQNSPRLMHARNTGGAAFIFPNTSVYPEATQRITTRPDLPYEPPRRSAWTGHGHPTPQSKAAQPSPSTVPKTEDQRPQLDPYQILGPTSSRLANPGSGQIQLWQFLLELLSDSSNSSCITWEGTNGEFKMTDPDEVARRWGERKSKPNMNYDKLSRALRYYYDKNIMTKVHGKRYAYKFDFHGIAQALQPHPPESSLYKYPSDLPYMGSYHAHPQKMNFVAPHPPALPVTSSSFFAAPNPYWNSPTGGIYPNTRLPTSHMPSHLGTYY
# Outline: as §1
# ELF1 = ELF1 (Homo sapiens, UniProt P32519 1-619); details: protein: recombinant; tags: N-terminal GST; dsDNA, one strand shown
# Sequence of ELF1 (P32519 whole entry): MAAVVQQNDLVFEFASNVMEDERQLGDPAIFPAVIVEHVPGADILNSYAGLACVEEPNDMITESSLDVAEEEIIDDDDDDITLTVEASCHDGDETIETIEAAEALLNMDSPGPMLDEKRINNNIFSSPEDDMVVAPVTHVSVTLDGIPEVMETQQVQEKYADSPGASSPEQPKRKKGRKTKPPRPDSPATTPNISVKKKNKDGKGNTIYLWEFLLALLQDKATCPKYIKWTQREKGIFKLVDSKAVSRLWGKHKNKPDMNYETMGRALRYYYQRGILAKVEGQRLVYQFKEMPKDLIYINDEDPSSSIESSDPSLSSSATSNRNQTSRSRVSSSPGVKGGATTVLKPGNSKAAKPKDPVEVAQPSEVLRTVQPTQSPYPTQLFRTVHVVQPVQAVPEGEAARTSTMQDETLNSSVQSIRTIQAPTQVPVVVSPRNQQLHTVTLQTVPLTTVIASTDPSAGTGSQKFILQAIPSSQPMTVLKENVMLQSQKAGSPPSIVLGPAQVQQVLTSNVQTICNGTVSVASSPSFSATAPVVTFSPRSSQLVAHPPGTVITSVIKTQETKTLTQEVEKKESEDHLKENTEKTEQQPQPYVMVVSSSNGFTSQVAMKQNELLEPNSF
# Outline: as §1
# EHF = biological target: T5, EHF (Homo sapiens, UniProt Q9NZC4 1-300); details: protein: recombinant; tags: N-terminal GST; dsDNA, one strand shown
# T5 sequence: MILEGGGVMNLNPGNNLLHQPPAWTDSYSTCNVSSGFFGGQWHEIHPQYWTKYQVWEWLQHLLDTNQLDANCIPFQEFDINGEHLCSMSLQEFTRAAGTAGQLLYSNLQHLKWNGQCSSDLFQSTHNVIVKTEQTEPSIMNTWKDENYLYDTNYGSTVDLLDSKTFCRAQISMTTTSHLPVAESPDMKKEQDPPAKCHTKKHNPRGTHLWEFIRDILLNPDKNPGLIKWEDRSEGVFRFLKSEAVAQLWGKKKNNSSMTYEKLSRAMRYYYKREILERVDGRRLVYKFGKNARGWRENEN
# Outline: as §1
# SPI1 = SPI1 (Homo sapiens, UniProt P17947 1-270); details: protein: recombinant; tags: N-terminal GST; dsDNA, one strand shown
# Outline: as §1
# SPIB = SPIB (Homo sapiens, UniProt Q01892 1-262); details: protein: recombinant; tags: N-terminal GST; dsDNA, one strand shown
# Sequence of SPIB (Q01892 whole entry): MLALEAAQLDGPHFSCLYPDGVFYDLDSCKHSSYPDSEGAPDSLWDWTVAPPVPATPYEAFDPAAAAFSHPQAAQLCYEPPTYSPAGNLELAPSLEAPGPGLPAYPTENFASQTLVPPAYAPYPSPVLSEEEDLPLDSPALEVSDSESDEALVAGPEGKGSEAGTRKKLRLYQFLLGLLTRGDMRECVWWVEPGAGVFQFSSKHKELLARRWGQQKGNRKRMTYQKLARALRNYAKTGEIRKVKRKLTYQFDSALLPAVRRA
# Outline: as §1
# ELK3 = biological target: T6, ELK3 (Homo sapiens, UniProt P41970 1-407); details: protein: recombinant; tags: N-terminal GST; dsDNA, one strand shown
# T6 sequence: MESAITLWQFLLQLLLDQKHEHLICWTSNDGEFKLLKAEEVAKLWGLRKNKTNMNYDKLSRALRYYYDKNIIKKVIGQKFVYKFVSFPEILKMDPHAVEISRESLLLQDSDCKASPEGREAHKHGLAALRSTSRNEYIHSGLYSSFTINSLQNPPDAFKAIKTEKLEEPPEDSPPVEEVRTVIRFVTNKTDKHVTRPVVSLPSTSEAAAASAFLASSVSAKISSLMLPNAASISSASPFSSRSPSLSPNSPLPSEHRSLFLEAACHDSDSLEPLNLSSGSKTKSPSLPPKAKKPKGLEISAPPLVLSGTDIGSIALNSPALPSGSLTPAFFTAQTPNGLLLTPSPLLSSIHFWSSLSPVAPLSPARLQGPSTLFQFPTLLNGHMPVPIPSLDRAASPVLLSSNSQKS
# Outline: as §1
# FEV = biological target: T7, FEV (Homo sapiens, UniProt Q99581 1-238); details: protein: recombinant; tags: N-terminal GST; dsDNA, one strand shown
# T7 sequence: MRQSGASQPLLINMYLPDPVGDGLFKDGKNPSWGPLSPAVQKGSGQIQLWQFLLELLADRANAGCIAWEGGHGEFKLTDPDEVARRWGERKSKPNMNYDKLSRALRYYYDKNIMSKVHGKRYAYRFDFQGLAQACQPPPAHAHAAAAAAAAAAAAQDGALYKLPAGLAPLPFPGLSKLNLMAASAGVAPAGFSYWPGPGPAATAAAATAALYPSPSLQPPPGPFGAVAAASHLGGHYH
# Outline: as §1
# ETV5 = ETV5 (Homo sapiens, UniProt P41161 1-510); details: protein: recombinant; tags: N-terminal GST; dsDNA, one strand shown
# Sequence of ETV5 (P41161 whole entry): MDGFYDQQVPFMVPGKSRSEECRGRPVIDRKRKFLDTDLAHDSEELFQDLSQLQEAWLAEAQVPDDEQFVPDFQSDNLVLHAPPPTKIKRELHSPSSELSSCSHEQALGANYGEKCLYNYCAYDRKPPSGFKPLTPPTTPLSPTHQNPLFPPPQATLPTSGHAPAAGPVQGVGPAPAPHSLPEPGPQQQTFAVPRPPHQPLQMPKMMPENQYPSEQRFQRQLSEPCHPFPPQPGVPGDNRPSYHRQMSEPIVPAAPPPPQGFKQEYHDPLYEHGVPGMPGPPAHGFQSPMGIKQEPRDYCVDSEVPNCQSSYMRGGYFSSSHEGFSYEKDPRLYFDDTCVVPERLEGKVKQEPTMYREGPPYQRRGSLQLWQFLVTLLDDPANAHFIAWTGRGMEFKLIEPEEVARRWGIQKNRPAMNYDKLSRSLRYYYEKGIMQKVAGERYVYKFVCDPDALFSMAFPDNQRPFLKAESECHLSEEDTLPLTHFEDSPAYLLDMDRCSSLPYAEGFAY
# Outline: as §1
# HSF1 = HSF1 (Homo sapiens, UniProt Q00613 1-529); details: protein: recombinant; tags: N-terminal GST; chain copies: 3; dsDNA, one strand shown
# Sequence of HSF1 (Q00613 whole entry): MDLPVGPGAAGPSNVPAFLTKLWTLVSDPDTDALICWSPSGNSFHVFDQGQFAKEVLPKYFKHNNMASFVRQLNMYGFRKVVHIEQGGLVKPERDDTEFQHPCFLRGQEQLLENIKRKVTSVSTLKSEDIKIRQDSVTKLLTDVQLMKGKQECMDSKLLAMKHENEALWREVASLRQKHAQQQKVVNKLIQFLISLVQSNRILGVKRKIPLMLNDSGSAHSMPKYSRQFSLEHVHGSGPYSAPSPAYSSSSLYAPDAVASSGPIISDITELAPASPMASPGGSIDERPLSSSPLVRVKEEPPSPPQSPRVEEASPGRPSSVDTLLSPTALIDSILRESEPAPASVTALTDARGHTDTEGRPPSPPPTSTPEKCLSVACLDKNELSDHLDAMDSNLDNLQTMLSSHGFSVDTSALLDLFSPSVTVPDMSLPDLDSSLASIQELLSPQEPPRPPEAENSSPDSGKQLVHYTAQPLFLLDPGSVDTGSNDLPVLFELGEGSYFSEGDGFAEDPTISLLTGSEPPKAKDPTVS
# Outline: as §1
# SPIC = biological target: T8, SPIC (Homo sapiens, UniProt Q8N5J4 1-248); details: protein: recombinant; tags: N-terminal GST; dsDNA, one strand shown
# T8 sequence: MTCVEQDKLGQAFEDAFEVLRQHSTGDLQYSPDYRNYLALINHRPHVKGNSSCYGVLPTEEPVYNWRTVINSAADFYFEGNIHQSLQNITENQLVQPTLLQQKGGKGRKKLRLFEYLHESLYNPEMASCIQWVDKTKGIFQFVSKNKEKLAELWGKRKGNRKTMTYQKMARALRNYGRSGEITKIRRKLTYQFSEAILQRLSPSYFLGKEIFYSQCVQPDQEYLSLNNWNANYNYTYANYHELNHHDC
# Outline: as §1
# ELF4 = ELF4 (Homo sapiens, UniProt Q99607 1-663); details: protein: recombinant; tags: N-terminal GST; dsDNA, one strand shown
# Sequence of ELF4 (Q99607 whole entry): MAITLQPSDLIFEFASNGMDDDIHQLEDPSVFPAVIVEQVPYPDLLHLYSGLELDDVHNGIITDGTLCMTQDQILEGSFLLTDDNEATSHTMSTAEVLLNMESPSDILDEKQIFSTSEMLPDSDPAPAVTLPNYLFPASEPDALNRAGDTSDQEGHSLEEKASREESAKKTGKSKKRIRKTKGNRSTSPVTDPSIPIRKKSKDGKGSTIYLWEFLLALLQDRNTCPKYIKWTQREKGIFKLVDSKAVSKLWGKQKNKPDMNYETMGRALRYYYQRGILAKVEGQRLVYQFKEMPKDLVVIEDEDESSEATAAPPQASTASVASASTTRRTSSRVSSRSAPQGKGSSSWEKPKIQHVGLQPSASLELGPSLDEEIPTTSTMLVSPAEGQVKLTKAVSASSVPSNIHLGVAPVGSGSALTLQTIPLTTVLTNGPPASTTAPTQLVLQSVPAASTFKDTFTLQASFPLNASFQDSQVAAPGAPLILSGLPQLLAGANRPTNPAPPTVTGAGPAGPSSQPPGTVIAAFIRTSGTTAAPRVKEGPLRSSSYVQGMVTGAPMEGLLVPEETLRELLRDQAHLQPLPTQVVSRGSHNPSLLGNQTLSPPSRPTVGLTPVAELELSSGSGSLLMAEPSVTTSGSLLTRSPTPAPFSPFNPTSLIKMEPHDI
# Outline: as §1
# ELK4 = biological target: T9, ELK4 (Homo sapiens, UniProt P28324-2 1-405); details: protein: recombinant; tags: N-terminal GST; dsDNA, one strand shown
# T9 sequence: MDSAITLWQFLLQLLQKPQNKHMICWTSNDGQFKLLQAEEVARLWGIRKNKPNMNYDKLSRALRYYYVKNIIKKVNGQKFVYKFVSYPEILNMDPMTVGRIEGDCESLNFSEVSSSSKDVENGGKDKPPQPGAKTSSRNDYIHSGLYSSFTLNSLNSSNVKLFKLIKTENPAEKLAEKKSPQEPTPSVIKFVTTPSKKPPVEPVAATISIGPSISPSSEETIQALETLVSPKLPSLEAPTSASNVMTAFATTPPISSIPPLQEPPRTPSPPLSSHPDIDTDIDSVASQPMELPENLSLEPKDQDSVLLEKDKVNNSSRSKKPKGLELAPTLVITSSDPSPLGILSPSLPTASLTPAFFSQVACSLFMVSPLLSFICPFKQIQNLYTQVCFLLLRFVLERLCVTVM
# Outline: as §1
# ETV2 = biological target: T10, ETV2 (Homo sapiens, UniProt O00321 1-342); details: protein: recombinant; tags: N-terminal GST; dsDNA, one strand shown
# T10 sequence: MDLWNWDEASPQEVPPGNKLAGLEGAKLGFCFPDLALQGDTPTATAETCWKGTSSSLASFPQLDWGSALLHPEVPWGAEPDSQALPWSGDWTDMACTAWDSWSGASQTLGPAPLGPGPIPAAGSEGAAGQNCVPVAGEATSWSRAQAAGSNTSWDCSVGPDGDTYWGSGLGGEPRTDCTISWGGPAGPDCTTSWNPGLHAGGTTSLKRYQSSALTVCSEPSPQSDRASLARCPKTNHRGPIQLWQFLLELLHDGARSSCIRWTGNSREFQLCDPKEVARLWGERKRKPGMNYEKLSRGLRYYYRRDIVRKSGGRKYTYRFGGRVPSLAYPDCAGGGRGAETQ
# Outline: as §1
# ELF3 = biological target: T11, ELF3 (Homo sapiens, UniProt P78545 1-371); details: protein: recombinant; tags: N-terminal GST; dsDNA, one strand shown
# T11 sequence: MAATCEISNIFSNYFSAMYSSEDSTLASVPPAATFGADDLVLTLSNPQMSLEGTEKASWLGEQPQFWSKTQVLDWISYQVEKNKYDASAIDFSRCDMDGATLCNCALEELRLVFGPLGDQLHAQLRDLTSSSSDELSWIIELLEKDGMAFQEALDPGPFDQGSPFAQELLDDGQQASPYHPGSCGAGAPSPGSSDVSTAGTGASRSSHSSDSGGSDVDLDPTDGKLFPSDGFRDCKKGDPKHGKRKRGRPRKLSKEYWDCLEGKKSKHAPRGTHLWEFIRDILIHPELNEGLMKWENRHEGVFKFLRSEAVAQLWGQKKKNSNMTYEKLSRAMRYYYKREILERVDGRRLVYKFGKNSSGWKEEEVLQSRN
# Outline: as §1
# CRX = CRX (Homo sapiens, UniProt O43186 1-299); details: protein: recombinant; tags: N-terminal GST; dsDNA, one strand shown
# Sequence of CRX (O43186 whole entry): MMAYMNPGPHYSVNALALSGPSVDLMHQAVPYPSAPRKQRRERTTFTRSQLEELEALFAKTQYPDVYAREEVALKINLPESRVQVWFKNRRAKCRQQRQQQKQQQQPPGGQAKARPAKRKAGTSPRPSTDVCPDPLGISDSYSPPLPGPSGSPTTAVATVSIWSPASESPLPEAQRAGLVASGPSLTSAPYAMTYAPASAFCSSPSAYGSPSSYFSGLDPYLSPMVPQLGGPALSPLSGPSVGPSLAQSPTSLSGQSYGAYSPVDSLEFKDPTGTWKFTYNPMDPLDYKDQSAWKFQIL
# Outline: as §1
# ETV1 = ETV1 (Homo sapiens, UniProt P50549 1-477); details: protein: recombinant; tags: N-terminal GST; dsDNA, one strand shown
# Sequence of ETV1 (P50549 whole entry): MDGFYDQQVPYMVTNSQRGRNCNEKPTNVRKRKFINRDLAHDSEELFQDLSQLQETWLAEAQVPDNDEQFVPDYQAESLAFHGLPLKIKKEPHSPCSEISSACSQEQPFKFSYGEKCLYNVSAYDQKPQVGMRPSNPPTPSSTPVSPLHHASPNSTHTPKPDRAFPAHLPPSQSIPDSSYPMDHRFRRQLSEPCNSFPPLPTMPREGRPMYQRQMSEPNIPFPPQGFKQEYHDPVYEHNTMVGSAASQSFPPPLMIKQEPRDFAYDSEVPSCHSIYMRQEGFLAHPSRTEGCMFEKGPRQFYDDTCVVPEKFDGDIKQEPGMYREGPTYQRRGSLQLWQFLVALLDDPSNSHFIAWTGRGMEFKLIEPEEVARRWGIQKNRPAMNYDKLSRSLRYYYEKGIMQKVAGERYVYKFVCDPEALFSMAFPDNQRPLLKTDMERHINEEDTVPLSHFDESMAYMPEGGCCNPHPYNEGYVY
# Outline: as §1
sequence,measurement,setting,value
GCTAAT,binding signal,FLI1,"1.14 fold enrichment (6-mer frequency, TF over GST control)"
same,binding signal,ELK1,"1.18 fold enrichment (6-mer frequency, TF over GST control)"
same,binding signal,GABPA,"1.17 fold enrichment (6-mer frequency, TF over GST control)"
same,binding signal,ERG,"1.13 fold enrichment (6-mer frequency, TF over GST control)"
same,binding signal,ELF1,"1.16 fold enrichment (6-mer frequency, TF over GST control)"
same,binding signal,EHF,"1.17 fold enrichment (6-mer frequency, TF over GST control)"
same,binding signal,SPI1,"1.13 fold enrichment (6-mer frequency, TF over GST control)"
same,binding signal,SPIB,"1.17 fold enrichment (6-mer frequency, TF over GST control)"
same,binding signal,ELK3,"1.2 fold enrichment (6-mer frequency, TF over GST control)"
same,binding signal,FEV,"1.18 fold enrichment (6-mer frequency, TF over GST control)"
same,binding signal,ETV5,"1.11 fold enrichment (6-mer frequency, TF over GST control)"
same,binding signal,HSF1,"1.72 fold enrichment (6-mer frequency, TF over GST control)"
same,binding signal,SPIC,"1.23 fold enrichment (6-mer frequency, TF over GST control)"
same,binding signal,ELF4,"1.27 fold enrichment (6-mer frequency, TF over GST control)"
same,binding signal,ELK4,"1.22 fold enrichment (6-mer frequency, TF over GST control)"
same,binding signal,ETV2,"1.24 fold enrichment (6-mer frequency, TF over GST control)"
same,binding signal,ELF3,"1.22 fold enrichment (6-mer frequency, TF over GST control)"
same,binding signal,CRX,"2.56 fold enrichment (6-mer frequency, TF over GST control)"
same,binding signal,ETV1,"1.14 fold enrichment (6-mer frequency, TF over GST control)"
